Compound activity deposited in PubChem by National Center for Advancing Translational Sciences (NCATS).
A selection: hits, their analogues and other compounds. The true share with any hit is near 20%.
HCMV inh – qHTS Assay for inhibitors of the human cytomegalovirus (HCMV) | HFF cells, HCMV-luciferase reporter, 72 h; active compounds read low | activity change, negative = inhibition, % at 57.5 µM | actives 4.5% (n = 410,000) | AID 1259415, 2018; in the data active = activity change below about -60%; inconclusive = no clear call, values can overlap the other calls; inactive = above about -39%; note: % is set by controls: 0 for no effect and ±100 for the full control effect
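Two compound doses tested in HFFs infected with HCMV-luciferase, MOI 1 PFU/cell, 72 h at 37C. Lysate luminescence read with OneGlo; data normalized against buffer-only and 10uM Salinomycin inhibitor controls.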
Shiga toxin inh – A qHTS for Small Molecule Inhibitors of Shiga Toxin. Vero cells, Shiga toxin protein synthesis inhibition reporter. inhibition, % at 38.7 µM. actives 9.2% (n = 290,000); in the data active = inhibition mostly above about 28%, no sharp cut-off; inactive = mostly below about 43%; note: 0% is about no effect
Pf growth 48h – Primary qHTS for delayed death inhibitors of the malarial parasite plastid, 48 hour incubation; P. falciparum luciferase growth in erythrocytes, 48 h; actives 5.9% (n = 310,000); Potency, µM (top dose mostly 28.7 µM), for inactives: at the top dose activity change, negative = inhibition, hits mostly inhibitors; note: potency is the fitted concentration of half-maximal effect; % is set by controls: 0 for no effect and ±100 for the full control effect
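Parasite viability was followed by luminescence of a genomically integrated firefly luciferase. Cultures held 0.1% parasitemia at 2% hematocrit (final), incubated under 5% CO2 at 37 C.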
Pf growth 96h – Primary qHTS for delayed death inhibitors of the malarial parasite plastid, 96 hour incubation; P. falciparum luciferase reporter growth, 96 h; Potency, µM (series often up to 28.7 µM), without a hit: top-dose activity change, negative = inhibition, usual class: inhibitors; actives 6.9% (n = 320,000); note: potency is the fitted concentration of half-maximal effect; % is set by controls: 0 for no effect and ±100 for the full control effect
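Plates of compound plus infected erythrocytes (2% hematocrit, 0.05% parasitemia final) incubate 96 hours, 37 C, 5% CO2. Detection reagent added; reduced luminescence from the parasites' luciferase reporter flags inhibition.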
CHX counter – Cycloheximide Counterscreen for Small Molecule Inhibitors of Shiga Toxin; cell reporter, cycloheximide protein synthesis inhibition counterscreen; max response, %; actives 12% (n = 300,000); AID 2314, 2010; in the data active = max response mostly above about 13%, no sharp cut-off; inactive = mostly below about 14%; note: read at 38.3 µM for the half of the compounds with a filed dose; 0% is about no effect
Numbers without * were called inactive; i = inactive; u = inconclusive; x = no result shown; [ ] = remark or other dose. Unless noted, calls come from the whole dose curve; as a rule, active = well fitted inhibition curve with a large enough effect; inconclusive = small, poorly fitted or top-dose-only effect, or another doubt; inactive = no such curve, though single readings can be large or run the other way.

SMILES | HCMV inh | Shiga toxin inh | Pf growth 48h | Pf growth 96h | CHX counter
CS(=O)(=O)N1CCN(c2ccc(NC(=O)c3ccc(Br)o3)cc2)CC1 | 81 | 110* | 141% | 200% | 43*
Cc1cccc(NC(=O)c2ccc(N(Cc3ccccc3)S(C)(=O)=O)cc2)c1 | -66* | x | x | x | x
c1ccc2sc(N3CCCN(Cc4nc(-c5cnccn5)no4)CC3)nc2c1 | -79* | 22 | 3% | u | 5
O=C(CCN1C(=O)/C(=C/c2ccc(F)cc2)SC1=S)N[C@@H](CO)Cc1ccccc1 | -64* | -12 | 35% | u | -3
COc1ccccc1N1CCN(C(=O)c2cnn(C(C)(C)C)c2C2CCN(C(=O)OC(C)(C)C)CC2)CC1 | 26 | x | x | x | x
CCn1cc(Br)c(C(=O)Nc2sc3c(c2C(N)=O)CCCC3)n1 | x | -14 | 12% | 18% | -1
CCOC(=O)Nc1ccc2c(c1)N(C(=O)CN(C)C)c1ccccc1S2 | 4 | x | x | x | x
CCCNC(=O)c1cc2c(c(-c3cccc(-c4cc5ccccc5o4)c3)n1)[C@H](CCO)N(C(=O)NC(C)C)C2 | -88* | x | x | x | x
COc1cccc(/C=C2\N=C(c3cncc(Br)c3)OC2=O)c1 | 5 | -4 | 6% | 43% | 25*
Cn1cccc1C(=O)NC(=O)COC(=O)CNC(=O)c1ccc(Cl)cc1Cl | x | 10 | 36% | 67% | 2
O=C(COc1ccccc1)Nc1nnc(S(=O)(=O)Nc2ccccc2)s1 | -1 | -2 | 38% | 2% | -3
Clc1cccc(Nc2ncnc3ccc(Br)cc23)c1 | -62* | -13 | 3.7µM* | 4.1µM* | -5
CN(C)c1cc(N/N=C/c2ccc(Cl)cc2)nc(N(C)C)n1 | u | 44 | u | -17% | 11
Cc1onc(-c2ccc(Cl)cc2Cl)c1-c1csc(N/N=C/c2ccccc2Cl)n1 | 28 | -4 | 6.6µM* | u | 2
O=C(O)c1cccc(-n2sc3ccccc3c2=O)c1 | -61* | x | 62% | u | x
CCS(=O)(=O)N1CCC(C(=O)NCc2cccs2)CC1 | -1 | -7 | 0% | 7.4µM* | -1
Cc1cc(/C=C(\C#N)C(=O)Nc2ccccc2)c(C)n1-c1cccnc1 | 35 | 62* | 68% | u | 33*
CCOC(=O)Cc1ccc(NC(=O)N2CCc3c(sc4c3CCCC4)C2c2ccc(F)cc2)cc1 (stereo unspecified) | 0 | x | x | x | x
CC(C)c1ccc(S(=O)(=O)c2nnn3c2nc(N2CCOCC2)c2sccc23)cc1 | 25 | x | x | x | x
CC(Sc1nc2ccccc2c(=O)n1CC1CCCO1)C(=O)Nc1ccc(S(N)(=O)=O)cc1 (stereo unspecified) | -13 | x | u | u | x
COc1ccc(C2C3=C(CC(C)(C)CC3=O)Nc3nc(C)nn32)cc1OC (stereo unspecified) | 13 | -2 | 1% | 19% | -1
COc1ccc(/C=C2\SC(=S)N(CCC(=O)NCCc3ccc(O)cc3)C2=O)cc1 | u | -4 | 40% | 16% | -4
COCCCn1nnnc1SCC(=O)Nc1nc(C)c(C)s1 | 46 | -14 | 35% | 9% | 18*
C=CCn1c(SCC(=O)Nc2cc3oc4ccccc4c3cc2OC)nnc1-c1cnccn1 | -4 | -4 | 9.3µM* | -15% | -2
O=C(Nc1cccnc1Cl)c1cc(-c2ccc(Br)cc2)on1 | 20 | 16 | 37% | -18% | -4
SMILES | HCMV inh | Shiga toxin inh | Pf growth 48h | Pf growth 96h | CHX counter
NC(=O)c1c(NC(=O)c2ccccc2C(=O)O)sc2c1CCCC2 | 0 | -2 | -3% | -13% | 1
O=C(NC(=S)NCC1CCCO1)c1ccccc1Br (stereo unspecified) | 33 | 9 | 10% | 118% | 16
O=S(=O)(CCc1nc2ccccc2s1)c1ccc(Cl)cc1 | -10 | -11 | x | -29% | -2
COc1cccc(C(=O)Nc2cccc(C(=O)OCc3cc(=O)n4c5c(sc4n3)CCCC5)c2)c1 | -10 | x | x | x | x
COc1ccc([C@]23Cc4cc(C#N)ccc4C(O2)C2=C(CC4(CCCCC4)OC2=O)O3)cc1 | x | i | u | 0.76µM* | -2
Cc1cc(C(=S)N2CCOCC2)c(C)n1-c1ccc(F)cc1 | -20 | 5 | u | -4% | 8
CC(NC(=S)NC1CCC(C(C)(C)C)CC1)c1ccccc1 (stereo unspecified) | -82* | -5 | 7.4µM* | 9.3µM* | -2
Cc1cc(Nc2ccc(C(=O)O)c(O)c2)n2ncnc2n1 | 3 | x | x | x | x
O=C(c1ccccc1F)N1CCC2CC1c1cc(-c3ccc4c(c3)OCO4)ccc12 (stereo unspecified) | -15 | x | x | x | x
C=CCn1c(-c2ccc(OC)cc2)csc1=Nc1c(C)n(C)n(-c2ccccc2)c1=O | u | -22 | x | 15µM* | -4
